These results are taken from the supplement of paper PMC12636033.

± gives the standard deviation of the averaged measurements. In all, about 33,000 sequences were measured (“E-score (rank enrichment, -0.5 to 0.5)”: median about -0.0028, highest 2% from about 0.23 on). What follows is part of a selection rich in the highest values, with near analogues and random picks from the rest.

The test system of the test is 2Sb-muMax20 (muMax20 with two 1,3-bis(methyl)benzene Cys staples, A13C/A17C and Q88C/A92C, C-terminal Lys). Nature of the test: PBM 8-mer E-score (E-score (rank enrichment, -0.5 to 0.5)); higher = stronger preferential binding. How it is done: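 Protein binding microarray (universal PBM chip covering all 10-mers in fixed probe flanks) with chemically synthesized human Max(13-93) bHLH-LZ analogs (not full-length Max) bearing noncanonical residues (hArg, Tha, Aib, Nle at 65) and aromatic Cys staples. Read-out per 8-mer (and its reverse complement): E-score (rank-based enrichment, -0.5 to 0.5) and Z-score of median probe intensity.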
As for ACCCACCT, the “PBM 8-mer E-score” value turned out to be 0.13 ± 0.029.

For AAGACCCA, the “PBM 8-mer E-score” value was found to be 0.042 ± 0.021. For ACCCCAGC, the “PBM 8-mer E-score” value was 0.162 ± 0.054. For CCCGCCCG the value was 0.116 ± 0.12; for ACCCTCCT, -0.0718 ± 0.019.

GACATACA: the “PBM 8-mer E-score” value came out at 0.235 ± 0.0046. Take TATCAACA: the “PBM 8-mer E-score” value is 0.0969 ± 0.067.

On to AAGAATCG, for which the “PBM 8-mer E-score” value was 0.202 ± 0.011.

As for CCCATCAC, the “PBM 8-mer E-score” value came to 0.249 ± 0.026. As to CCATTCCG, the “PBM 8-mer E-score” value was -0.0949 ± 0.02.

Regarding CCGCGTAC, the “PBM 8-mer E-score” value amounted to -0.0836 ± 0.06. The same measure for GTTAAGTA: 0.0909 ± 0.029.

With CCCTTGAG, the “PBM 8-mer E-score” value is 0.00432 ± 0.0094. For CTCGAGCC the value was 0.0235 ± 0.047; for GGAAACAA, 0.133 ± 0.078; for ACGTGAAA, 0.238 ± 0.035. For GTACCTAA the value was 0.015 ± 0.015; for CAATCACA, 0.0918 ± 0.051; for CACGTGCC, 0.377 ± 0.015. For AGGGGTTA the value was 0.135 ± 0.04.

Take GCAACACC: the “PBM 8-mer E-score” value is 0.0523 ± 0.023. The same measure for CTGGGGGC: -0.289 ± 0.044; for CACGTATA: 0.0602 ± 0.053; for GCCCACCA: 0.12 ± 0.024.

Consider ATATCCAT, for which the “PBM 8-mer E-score” value came to 0.137 ± 0.14. AACTGTGA: the “PBM 8-mer E-score” value is -0.0892 ± 0.026. The same measure for AGGTAGCG: -0.0415 ± 0.0036; for ATATTGAA: 0.0093 ± 0.059; for CCTTTATA: 0.0289 ± 0.054.

Consider ACCACCCC, for which the “PBM 8-mer E-score” value was 0.165 ± 0.0053.

AATCCCGT: the “PBM 8-mer E-score” value was -0.000655 ± 0.018. For GATTCATA the value was 0.178 ± 0.02; for CAGGAGTC, -0.0911 ± 0.039; for CAAGTTTA, 0.151 ± 0.057. The same measure for AGACGTAC: -0.0467 ± 0.078; for CCCCGTAG: -0.0497 ± 0.00093. In the case of CACATGTA, the “PBM 8-mer E-score” value is 0.338 ± 0.0074. For AATTTATG the value was 0.238 ± 0.043; for CGATTGAC, -0.0145 ± 0.035. The same measure for AGTAGAAT: 0.192 ± 0.0085. As for CAGCCCCA, the “PBM 8-mer E-score” value was 0.166 ± 0.062. As for ACAGCAAT, the “PBM 8-mer E-score” value is 0.0979 ± 0.018. The same measure for AATAAGTG: 0.17 ± 0.066; for TGGTGTAA: 0.249 ± 0.037. Take AACAATAA: the “PBM 8-mer E-score” value is 0.133 ± 0.017. For AGTCTAAT the value was 0.0498 ± 0.0033; for ACGTAGAA, -0.00421 ± 0.0043; for CGTGCACA, 0.123 ± 0.094. In the case of TCGTGAAA, the “PBM 8-mer E-score” value was -0.2052 ± 0.00053.

Turning to GCGTGTTA, the “PBM 8-mer E-score” value was 0.0351 ± 0.018.

Turning to AGGGGTTG, the “PBM 8-mer E-score” value was determined as 0.266 ± 0.068. With ACACCGTA, the “PBM 8-mer E-score” value came to 0.0971 ± 0.049. For AAGTACGC the value was 0.0498 ± 0.026. The same measure for CATACGTC: -0.00541 ± 0.00038; for CAATGGTA: 0.0764 ± 0.11; for ACCGTCAT: 0.0687 ± 0.082. The same measure for CCTAATTA: 0.0703 ± 0.012; for ACGTGAGG: 0.0924 ± 0.012.

As to AGACAATA, the “PBM 8-mer E-score” value was determined as 0.242 ± 0.082. For TGAATTAA the value was 0.255 ± 0.0052. For AATGAAGG the value was 0.0344 ± 0.037; for GAAAGCTA, 0.0215 ± 0.023; for ATGTGGAA, 0.173 ± 0.015. As for GAATAACA, the “PBM 8-mer E-score” value was 0.186 ± 0.011. For CGCATTAA the value was 0.0701 ± 0.0015. The same measure for ACCTGTGA: -0.138 ± 0.064; for ACTGCATG: 0.0264 ± 0.067; for CTATAAGA: 0.0167 ± 0.02. The same measure for ATAACGTG: 0.277 ± 0.022; for CTTGGCGC: -0.0178 ± 0.027; for ACAACCAG: 0.144 ± 0.037. As to AATCACGA, the “PBM 8-mer E-score” value was found to be -0.0273 ± 0.0012.

Regarding CACGCGGA, the “PBM 8-mer E-score” value came out at 0.28 ± 0.036. The same measure for GAATCTAC: 0.0758 ± 0.0052; for GGTAATTA: 0.24 ± 0.0065. The same measure for TAGAACGA: 0.0786 ± 0.036; for AATTACCC: 0.286 ± 0.012; for CAATCTAA: 0.0541 ± 0.078. For TATCCCCA the value was 0.282 ± 0.018; for ATACAAAT, 0.148 ± 0.12.

Turning to GATTGCGA, the “PBM 8-mer E-score” value is -0.103 ± 0.03. The same measure for AACCCGCC: 0.123 ± 0.0032; for CAGTGAAG: -0.0862 ± 0.073.

On to AAGTATGT, for which the “PBM 8-mer E-score” value is 0.0914 ± 0.0063.

With AAGCCAAA, the “PBM 8-mer E-score” value is -0.0671 ± 0.036. The same measure for CCATATGG: 0.322 ± 0.0072; for ATAAATTA: 0.307 ± 0.014; for CCGCACTA: -0.0974 ± 0.0081.
